The record followed here is PubChem BioAssay AID1835 (Johns Hopkins Ion Channel Center, 2009).

SMILES strings stand for the structures. In all, about 2,400 compounds went through this assay and about 750 (31%) were called active. This is one part of the list. A number with no mark means an inactive call.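 Rule for the calls: active = median signal gain over dofetilide-blocked control wells reaching their mean plus 3 SD, so readout 1 at least 0; inactive = the rest.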

The assay deals with Voltage-gated inwardly rectifying potassium channel KCNH2 (Homo sapiens) (UniProt Q12809). Kind of assay: modulators restoring hERG flux under dofetilide – cell-based, thallium flux, duplicate retest, dofetilide IC70, confirmation (AID 1835). As to conditions: hERG cell line, FluxOR thallium flux, dofetilide-blocked; at 10 µM; hits give high values.
Chain of Voltage-gated inwardly rectifying potassium channel KCNH2 (Homo sapiens) (Q12809 whole entry, looked up): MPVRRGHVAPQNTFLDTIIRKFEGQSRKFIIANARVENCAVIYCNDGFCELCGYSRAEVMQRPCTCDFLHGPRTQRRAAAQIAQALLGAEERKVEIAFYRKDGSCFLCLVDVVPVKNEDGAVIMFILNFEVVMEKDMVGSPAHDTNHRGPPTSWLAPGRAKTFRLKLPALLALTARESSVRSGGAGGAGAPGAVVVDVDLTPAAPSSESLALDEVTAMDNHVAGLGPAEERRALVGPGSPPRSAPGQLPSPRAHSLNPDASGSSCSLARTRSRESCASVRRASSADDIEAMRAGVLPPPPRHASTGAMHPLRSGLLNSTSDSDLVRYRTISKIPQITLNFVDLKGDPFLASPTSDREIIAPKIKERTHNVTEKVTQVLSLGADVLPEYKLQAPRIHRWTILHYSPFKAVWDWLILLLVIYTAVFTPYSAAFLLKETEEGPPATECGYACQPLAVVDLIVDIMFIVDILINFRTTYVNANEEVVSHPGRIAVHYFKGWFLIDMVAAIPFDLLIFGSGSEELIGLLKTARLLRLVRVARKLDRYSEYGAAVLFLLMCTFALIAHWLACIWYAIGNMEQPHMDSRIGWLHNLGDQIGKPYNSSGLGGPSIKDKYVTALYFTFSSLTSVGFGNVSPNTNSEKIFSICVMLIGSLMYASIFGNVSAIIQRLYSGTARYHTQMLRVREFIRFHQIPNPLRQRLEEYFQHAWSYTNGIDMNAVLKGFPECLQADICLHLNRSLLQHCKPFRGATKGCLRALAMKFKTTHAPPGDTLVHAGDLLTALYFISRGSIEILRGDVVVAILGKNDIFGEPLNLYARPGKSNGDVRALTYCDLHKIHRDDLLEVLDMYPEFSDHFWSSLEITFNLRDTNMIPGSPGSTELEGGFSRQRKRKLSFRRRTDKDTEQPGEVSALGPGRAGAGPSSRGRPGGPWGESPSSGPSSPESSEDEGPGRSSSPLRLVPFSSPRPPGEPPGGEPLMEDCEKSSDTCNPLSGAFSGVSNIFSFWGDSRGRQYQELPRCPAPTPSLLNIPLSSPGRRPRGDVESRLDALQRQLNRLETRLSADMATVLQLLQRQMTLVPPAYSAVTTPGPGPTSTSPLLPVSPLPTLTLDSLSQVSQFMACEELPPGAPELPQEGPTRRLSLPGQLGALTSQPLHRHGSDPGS
Turning to `CC1(C)Cc2c(ccc3ccccc23)C2=C(C(=O)N3CCCC3)C(=O)C(=O)N21`, the activity increase over dofetilide control, less the hit threshold is -16%.

For `Cc1[nH]c(=O)[nH]c(=O)c1S(=O)(=O)N1CCC(C(=O)NC(C)c2ccccc2)CC1` (stereo not given), the activity increase over dofetilide control, less the hit threshold is -4%.

As for `COc1ccc(C(=O)NCc2nnc(SCC(=O)NC3CCCCC3)n2C)cc1`, the activity increase over dofetilide control, less the hit threshold is -18%.

Regarding `CC(=O)N1C(=O)/C(=C2\SC(=S)N(NC(=O)c3ccc(O)cc3)C2=O)c2ccccc21`, the activity increase over dofetilide control, less the hit threshold was -3%.

In the case of `CCCN1CCC(NC(=O)CC2C(=O)NCCN2Cc2cccc(OC)c2)CC1` (stereo not given), the activity increase over dofetilide control, less the hit threshold is -6%.

As to `CCc1nc2sc3c(c2c(=S)[nH]1)CC(C)(C)OC3`, the activity increase over dofetilide control, less the hit threshold was -8%.

On to `COc1ccc(NC(=O)CCN2C(=O)C3C4C=CC(C4)C3C2=O)cc1` (stereo not given), for which the activity increase over dofetilide control, less the hit threshold is -14%.

Consider `O=C1N2CCSC2=NC1(NS(=O)(=O)c1ccccc1)C(F)(F)F` (stereo not given), for which the activity increase over dofetilide control, less the hit threshold is 5% (active).

As for `CS(=O)(=O)N1CCC(C(=O)Nc2c(F)cccc2F)CC1`, the activity increase over dofetilide control, less the hit threshold is -6%.

`Fc1ccccc1-c1n[nH]c(=S)n1C1CC1`: the activity increase over dofetilide control, less the hit threshold is -4%.

Consider `CC(C)(C)n1nnnc1C(c1cccs1)N1CCN(Cc2ccccc2)CC1` (stereo not given), for which the activity increase over dofetilide control, less the hit threshold is -6%.

For `COc1cccc(OCC(=O)NNC(=O)C(=O)Nc2ccc(OC)cc2OC)c1`, the activity increase over dofetilide control, less the hit threshold is 39% (active).

Take `O=c1c2cc(Cl)ccc2[nH]c(=S)n1Cc1cccs1`: the activity increase over dofetilide control, less the hit threshold is -8%.

Turning to `CC(C)C12CN3CC(C(C)C)(CN(C1)C31C(=O)Nc3ccccc31)C2=O` (stereo not given), the activity increase over dofetilide control, less the hit threshold is -24%.

`CCC1Nc2ncnc(N3CCOCC3)c2N(Cc2ccc(C)cc2)C1=O` (stereo not given): the activity increase over dofetilide control, less the hit threshold was -16%.

Consider `COc1cccc(CCNS(=O)(=O)CCNC(=O)c2cccc(OC)c2)c1`, for which the activity increase over dofetilide control, less the hit threshold is -15%.

As for `CC1(C)Cc2c(sc3[nH]c(=S)n(Cc4ccccc4)c(=O)c23)CO1`, the activity increase over dofetilide control, less the hit threshold was -10%.

Regarding `O=C(COC(=O)c1cnccn1)c1ccc(Cl)cc1`, the activity increase over dofetilide control, less the hit threshold is -9%.

Take `CCCCc1c(O)nc(SCC(=O)N2CCOCC2)[nH]c1=O`: the activity increase over dofetilide control, less the hit threshold was -10%.

Regarding `Cc1cccnc1NC(=O)c1csnn1`, the activity increase over dofetilide control, less the hit threshold is -3%.

Turning to `CCN(Cc1ccccc1)C(=S)NC(=O)c1ccccc1Br`, the activity increase over dofetilide control, less the hit threshold was 47% (active).

With `Cc1oc(/N=C/c2ccc(F)cc2)c(C#N)c1C`, the activity increase over dofetilide control, less the hit threshold was -20%.

Take `O=c1[nH]c2ccccc2nc1C(F)(F)C(F)F`: the activity increase over dofetilide control, less the hit threshold is -11%.

Regarding `OC(CNCC(c1ccc(Cl)cc1Cl)c1c[nH]c2ccccc12)c1ccccc1` (stereo not given), the activity increase over dofetilide control, less the hit threshold is -48%.

Consider `CCOC(=O)N1CCN(C(=O)COC(=O)c2cc(Cl)c(O)c(Cl)c2)CC1`, for which the activity increase over dofetilide control, less the hit threshold was 5% (active).

Turning to `Cc1nn(Cc2ccccc2)c2c1C(c1cccnc1)C(C#N)=C(N)O2` (stereo not given), the activity increase over dofetilide control, less the hit threshold was -6%.

For `CCN(CC)S(=O)(=O)c1ccc2[nH]c(=O)cc(C(=O)Nc3cccc(C(C)=O)c3)c2c1`, the activity increase over dofetilide control, less the hit threshold is -4%.

As for `O=S(=O)(c1ccc(F)c(F)c1)N1CCN(c2ncccn2)CC1`, the activity increase over dofetilide control, less the hit threshold was -9%.

As for `COc1cc(C(=O)NCCNc2nc3cc(C)ccc3cc2C#N)cc(OC)c1OC`, the activity increase over dofetilide control, less the hit threshold is -2%.

Turning to `COCCn1c(SCC(=O)Nc2cc(C)cc(C)c2)nc2ccccc2c1=O`, the activity increase over dofetilide control, less the hit threshold is -9%.

`CC12CCC3(CO)COC(c4ccccc4O1)C2C3` (stereo not given): the activity increase over dofetilide control, less the hit threshold is -5%.

On to `COc1ccc(-c2nn(-c3ccccc3)cc2C(=O)Nc2cccc(C(=O)O)c2)cc1[N+](=O)[O-]`, for which the activity increase over dofetilide control, less the hit threshold was -27%.

Take `CCCCC1C2=C(CCCC2=O)OC2=C1C(=O)CCC2`: the activity increase over dofetilide control, less the hit threshold was -13%.

`CC1CCCC(NC(=S)NC(=O)c2cncc(Br)c2)C1C` (stereo not given): the activity increase over dofetilide control, less the hit threshold was -10%.

For `CCOC(=O)N1CCN(C(=O)CSc2nnc(-c3ccccc3OC)o2)CC1`, the activity increase over dofetilide control, less the hit threshold is -8%.

With `O=C(NC(=S)N(Cc1ccccc1)Cc1ccccc1)c1ccccc1F`, the activity increase over dofetilide control, less the hit threshold was 32% (active).

Consider `CC/C(=N\NC(=S)Nc1cccc(C)c1)c1ccccc1`, for which the activity increase over dofetilide control, less the hit threshold was -1%.

For the compound `N#Cc1ccc(-c2nc3ccc(Br)cc3c(=O)n2O)cc1`, the activity increase over dofetilide control, less the hit threshold is 1% (active).

For the compound `CCOc1ccc2[nH]c(=O)c(CN(Cc3ccc(C)cc3)C(=O)N3CCCC3)cc2c1`, the activity increase over dofetilide control, less the hit threshold is -8%.

Take `O=C(NC(=S)Nc1cccc(Cl)c1)c1cncc(Br)c1`: the activity increase over dofetilide control, less the hit threshold is -10%.

`CCOC(=O)CSc1nnc(NC(=O)c2ccc3c(c2)OCO3)s1`: the activity increase over dofetilide control, less the hit threshold was -22%.

Turning to `CC1CCN(C(=S)NC(=O)c2cccc([N+](=O)[O-])c2)CC1`, the activity increase over dofetilide control, less the hit threshold is 15% (active).

`Cc1cccc(NC(=S)NC(=O)c2ccc(Br)o2)c1`: the activity increase over dofetilide control, less the hit threshold was 33% (active).

Take `CCOC(=O)Cc1csc(NC(=S)NC(=O)c2ccc(Cl)cc2)n1`: the activity increase over dofetilide control, less the hit threshold is 11% (active).

As to `CC(=O)c1ccc2c(c1)OCCOCCOCCO2`, the activity increase over dofetilide control, less the hit threshold was -14%.

Consider `O=C(NC(=S)N(CCO)Cc1ccccc1)c1cc(Br)ccc1Cl`, for which the activity increase over dofetilide control, less the hit threshold was 7% (active).

As for `O=C(COc1ccc([N+](=O)[O-])cc1)Nc1cccnc1`, the activity increase over dofetilide control, less the hit threshold is -25%.

Turning to `Cc1ccc(-c2cc(-c3n[nH]c(=S)o3)c3ccccc3n2)cc1`, the activity increase over dofetilide control, less the hit threshold was 37% (active).

For the compound `O=C(NC(=S)N1CCN(c2ccc(C(F)(F)F)cc2[N+](=O)[O-])CC1)c1cccs1`, the activity increase over dofetilide control, less the hit threshold is 12% (active).

As to `CCCOc1ccc(-c2c(=O)n(O)c3ccccc3[n+]2[O-])cc1`, the activity increase over dofetilide control, less the hit threshold was 51% (active).

For the compound `CCOc1ccc(Nc2ccc([N+](=O)[O-])c3nonc23)cc1`, the activity increase over dofetilide control, less the hit threshold is -6%.

In the case of `O=C(COc1ccc2ccccc2c1)Nc1ccc(Br)cc1C(=O)O`, the activity increase over dofetilide control, less the hit threshold is -10%.

On to `CC(=O)NC1C(Oc2ccccc2C)OC(CO)C(O)C1O` (stereo not given), for which the activity increase over dofetilide control, less the hit threshold is -10%.

As to `CCNC(=O)NC1c2ccccc2CSc2ccccc21` (stereo not given), the activity increase over dofetilide control, less the hit threshold was -19%.

In the case of `Cc1ccc(-n2c(=O)c3cc4c(=O)n(-c5ccc(C)c(C)c5)c(=O)c4c(C(=O)c4ccc(C(=O)O)cc4)c3c2=O)cc1C`, the activity increase over dofetilide control, less the hit threshold is -8%.

As to `CCOC(=O)c1c(NS(C)(=O)=O)sc2c1CCC(C)C2` (stereo not given), the activity increase over dofetilide control, less the hit threshold is 21% (active).

With `COc1ccc(C(=O)Nc2ccc(-n3nncc3C(C)(C)C)cc2)cc1`, the activity increase over dofetilide control, less the hit threshold is -4%.

For the compound `O=c1cc(-c2c(F)c(F)c(F)c(F)c2F)oc2ccccc12`, the activity increase over dofetilide control, less the hit threshold is 2% (active).

For `O=C(CN1CCN(Cc2ccccc2)CC1)NCc1ccccc1Cl`, the activity increase over dofetilide control, less the hit threshold is -1%.

Consider `CN(c1ccccc1)S(=O)(=O)c1ccc(Cl)c(C(=O)Nc2nn[nH]n2)c1`, for which the activity increase over dofetilide control, less the hit threshold is -4%.

`CCN1CCN(CC(=O)c2ccc(OC)cc2)CC1`: the activity increase over dofetilide control, less the hit threshold is -17%.

Take `CCOC(=O)N1CCN(C(=O)c2ccc(Cl)c(S(=O)(=O)Nc3ccccc3)c2)CC1`: the activity increase over dofetilide control, less the hit threshold was 5% (active).

Regarding `O=C(NC(=S)Nc1ccccc1N1CCCC1)c1ccco1`, the activity increase over dofetilide control, less the hit threshold was 4% (active).

Take `CC1Cc2ccccc2N1C(=S)NC(=O)C1(C)CC1(Cl)Cl` (stereo not given): the activity increase over dofetilide control, less the hit threshold was 42% (active).

On to `c1ccc(SSc2ccccn2)nc1`, for which the activity increase over dofetilide control, less the hit threshold is -21%.
